Results as given in article PMC5540273 (PLoS ONE, 2017).

Columns and labels:
Details in all cases: concentration: 1 μM, replicates: in singlicate; n = 1
[1] = tested on: HPK1
[2] = tested on: HUNK
[3] = tested on: ICK
[4] = tested on: IGF1R
[5] = tested on: T1, IKK-alpha
T1 construct: gene CHUK

[6] = tested on: T2, IKK-beta
T2 construct: gene IKBKB

[7] = tested on: T3, IKK-epsilon
T3 construct: gene IKBKE

[8] = tested on: INSRR
[9] = tested on: INSR
[10] = tested on: IRAK1
[11] = tested on: IRAK3
[12] = tested on: IRAK4
[13] = tested on: ITK
[14] = tested on: JAK1(JH1domain-catalytic)
[15] = tested on: JAK1(JH2domain-pseudokinase)
[16] = tested on: JAK2(JH1domain-catalytic)
[17] = tested on: JAK3(JH1domain-catalytic)
[18] = tested on: T4, JNK1
T4 construct: gene MAPK8

[19] = tested on: T5, JNK2
T5 construct: gene MAPK9

[20] = tested on: T6, JNK3
T6 construct: gene MAPK10
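Further: KINOMEscan kinase panel screen.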

Row | Compound | %Inh [1] | %Inh [2] | %Inh [3] | %Inh [4] | %Inh [5] | %Inh [6] | %Inh [7] | %Inh [8] | %Inh [9] | %Inh [10] | %Inh [11] | %Inh [12] | %Inh [13] | %Inh [14] | %Inh [15] | %Inh [16] | %Inh [17] | %Inh [18] | %Inh [19] | %Inh [20]
1 | Cl.Oc1cccc(Nc2ccnc3cc(-c4ccncc4)ccc23)c1 [GW494601] | 37% | 11% | 0% | 13% | 23% | 0% | 20% | 0% | 0% | 22% | 57% | 1% | 0% | 65% | 0% | 50% | 18% | 14% | 37% | 21%
2 | Cn1cc(-c2ccc3c(c2)CCN3C(=O)Cc2ccccc2Cl)c2c(N)ncnc21 [GSK2608885] | 64% | 7% | 5% | 95.5% | 0% | 0% | 37% | 90.5% | 48% | 0% | 32% | 0% | 4% | 0% | 2% | 0% | 56% | 19% | 55% | 6%
3 | CN1c2ccc(NCc3ccc(F)cc3)cc2-c2c(cnn2C)S1(=O)=O | 26% | 52% | 0% | 0% | 0% | 0% | 0% | 16% | 0% | 0% | 0% | 0% | 0% | 0% | 11% | 1% | 0% | 0% | 0% | 0%
4 | Cc1cn2c(=O)cc(N3CCOCC3)nc2n1Cc1cccc(Cl)c1Cl [GSK2334006] | 30% | 9% | 12% | 0% | 7% | 18% | 3% | 28% | 0% | 0% | 13% | 5% | 14% | 2% | 0% | 2% | 0% | 18% | 16% | 6%
5 | CCn1cnc2c(N)ncnc21 [GW345098] | 0% | 4% | 0% | 3% | 0% | 4% | 0% | 0% | 10% | 0% | 10% | 0% | 16% | 10% | 19% | 7% | 17% | 16% | 0% | 0%
